Source: PubChem BioAssay (NCATS)
Records with an inconclusive call do not appear. Where a call stands in place of a potency, no number is given. The source made the active and inactive calls. Unless noted, calls follow the shape of the full dose curve.

Tests used:
[1] = qHTS for Inhibitors of the Functional Ribonucleoprotein Complex (vRNP) of Lassa (LASV) Arenavirus: LASV Primary Screen - GLuc reporter signal (AID 1347082; calls by dose curve; tested in HEK293 reporter line; also: nearly all actives have a fitted effect of over 60% in size; also: potency is read from the fitted curve at half-maximal effect); conditions: LASV minigenome vRNP, Gaussia luciferase reporter; series mostly up to 57.5 µM
[2] = qHTS for Inhibitors of the Functional Ribonucleoprotein Complex (vRNP) of Lassa (LASV) Arenavirus: Viability assay - alamar blue signal for LASV Primary Screen (AID 1347083; calls by dose curve; tested in HEK293 reporter line; also: nearly all actives have a fitted effect of over 80% in size; also: potency is read from the fitted curve at half-maximal effect); conditions: cell viability, alamar blue fluorescence (LASV minigenome counter-screen); series mostly up to 57.5 µM
[3] = qHTS for Inhibitors of the Functional Ribonucleoprotein Complex (vRNP) of Lymphocytic Choriomeningitis Arenaviruses (LCMV): Viability assay - alamar blue signal for LCMV Primary Screen (AID 1347085; calls by dose curve; tested in HEK293 reporter line; also: nearly all actives have a fitted effect of over 80% in size; also: potency is read from the fitted curve at half-maximal effect); conditions: alamar blue viability counter-screen, LCMV vRNP screen cells; series mostly up to 57.5 µM
[4] = target: Nucleoprotein (Lymphocytic choriomeningitis virus (strain Armstrong)) (UniProt P09992); assay: qHTS for Inhibitors of the Functional Ribonucleoprotein Complex (vRNP) of Lymphocytic Choriomeningitis Arenaviruses (LCMV): LCMV Primary Screen - GLuc reporter signal (AID 1347086); conditions: LCMV minigenome vRNP cell assay, Gaussia luciferase reporter; series mostly up to 57.5 µM; also: nearly all actives have a fitted effect of over 70% in size; also: potency is read from the fitted curve at half-maximal effect
[5] = Cytotoxicity counterscreen for inhibitors of SARS-CoV-2 cell entry (AID 1645845); conditions: cell viability (SARS-CoV-2 entry assay cells); series mostly up to 57.1 µM; also: nearly all actives have a fitted effect of over 50% in size; also: potency is read from the fitted curve at half-maximal effect
Summary of the method: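 48 h compound treatment (after 1 h preincubation), HEK293-ACE2 cells, 37 C/5% CO2; ATP luminescence endpoint; normalized to cell wells and media blanks.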

CRL-7250 = normal cell line; assay: qHTS assay to identify novel small-molecules to repurpose for Merkel cell carcinoma treatment (AID 1296009; active = well fitted inhibition curve with a large enough effect; also: nearly all actives have a fitted effect of over 60% in size); conditions: MCC and control cell lines, CellTiter-Glo viability, 72 h; series mostly up to 92 µM
Summary of the method: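 After compound transfer in DMSO, plates were kept 72 hr at 37 degree celsius. Luminescent ATP signal from CellTiter-Glo served as viability measure, normalized against DMSO and no-cell controls.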

Sequence of Nucleoprotein (Lymphocytic choriomeningitis virus (strain Armstrong)) (P09992 whole entry, looked up): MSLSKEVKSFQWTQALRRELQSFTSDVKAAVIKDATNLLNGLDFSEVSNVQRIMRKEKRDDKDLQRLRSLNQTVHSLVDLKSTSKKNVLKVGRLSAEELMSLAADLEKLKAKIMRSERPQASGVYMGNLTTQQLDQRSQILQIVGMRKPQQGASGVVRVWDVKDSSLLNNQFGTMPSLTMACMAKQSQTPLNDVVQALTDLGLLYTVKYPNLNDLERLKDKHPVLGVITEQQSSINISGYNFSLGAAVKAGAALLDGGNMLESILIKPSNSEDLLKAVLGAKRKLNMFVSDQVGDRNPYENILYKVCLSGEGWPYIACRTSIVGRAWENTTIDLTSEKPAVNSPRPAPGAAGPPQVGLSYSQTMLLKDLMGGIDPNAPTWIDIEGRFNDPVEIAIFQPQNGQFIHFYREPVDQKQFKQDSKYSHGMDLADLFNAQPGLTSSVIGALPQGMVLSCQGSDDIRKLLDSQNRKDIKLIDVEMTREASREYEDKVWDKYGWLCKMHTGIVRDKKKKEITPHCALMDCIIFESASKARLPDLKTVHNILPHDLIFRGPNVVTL

Structure (SMILES) | Potency [1] | Potency [2] | Potency [3] | Potency [4] | Potency [5] | Potency (CRL-7250) | outcome [5]
O=C(O)CCn1c2c(c3ccccc31)C[C@H](NS(=O)(=O)c1ccc(F)cc1)CC2 | inactive | inactive | inactive | inactive | inactive | inactive | –
CCCCCCCCCCCCCCCCCCCCCCO | inactive | inactive | inactive | inactive | inactive | inactive | –
O=C(O)CCC=CCC[C@@H]1[C@H](N2CCCCC2)[C@@H](O)C[C@@H]1OCc1ccc(-c2ccccc2)cc1 | inactive | inactive | inactive | inactive | inactive | inactive | –
O=C(NNC(=O)c1ccc(CNS(=O)(=O)c2ccc(F)c(Cl)c2)cc1)c1ccccc1 | inactive | inactive | inactive | inactive | – | inactive | –
CC(C)(O)[C@H]1CC[C@@](C)([C@H]2[C@@H](O)C[C@@]3(C)[C@@H]4C[C@H](O[C@@H]5O[C@H](CO)[C@@H](O)[C@H](O)[C@@H]5O)[C@H]5C(C)(C)[C@@H](O[C@@H]6OC[C@@H](O)[C@H](O)[C@@H]6O)CC[C@@]56C[C@@]46CC[C@]23C)O1 | inactive | inactive | inactive | inactive | – | inactive | –
CCCCCCCCCCCCc1ccc(S(=O)(=O)Nc2nncs2)cc1 | inactive | inactive | inactive | inactive | inactive | inactive | –
CC1COC2(CCN(c3nc(=O)c4cc(C(F)(F)F)cc([N+](=O)[O-])c4s3)CC2)O1 (configuration not stated) | inactive | inactive | inactive | inactive | inactive | inactive | –
CN1c2cc(O)c(N=NC(N)=O)cc2CC1S(=O)(=O)O (configuration not stated) | inactive | inactive | inactive | inactive | inactive | inactive | –
CN(C)CC(=O)N1CCC(c2ccc(NC(=O)c3ncc(C#N)[nH]3)c(C3=CCCCC3)c2)CC1 | inactive | inactive | inactive | inactive | inactive | inactive | –
CCc1nc(-c2cccc(C)c2)c(-c2ccnc(NC(=O)c3ccccc3)c2)s1 | inactive | inactive | inactive | inactive | inactive | inactive | –
COC1=C(OC)C(=O)C(CC=C(C)CCC=C(C)CCC=C(C)CCC=C(C)CCC=C(C)CCC=C(C)CCC=C(C)CCC=C(C)CCC=C(C)CCC=C(C)C)=C(C)C1=O | inactive | inactive | inactive | inactive | – | inactive | inactive [at 5.25 µM]
C=CC[N+]1([C@H]2C[C@H]3[C@@H]4CC[C@H]5C[C@H](O)[C@@H](N6CCOCC6)C[C@]5(C)[C@@H]4CC[C@]3(C)[C@H]2OC(C)=O)CCCC1 | inactive | inactive | inactive | inactive | – | inactive | –
COc1ccc(C2(C#N)CCC(C(=O)O)CC2)cc1OC1CCCC1 (configuration not stated) | inactive | inactive | inactive | inactive | inactive | inactive | –
O=C(O)C1=NC(C(=O)O)CC(C=CN2c3cc(O)c(OC4OC(CO)C(O)C(O)C4O)cc3CC2C(=O)O)=C1 (configuration not stated) | inactive | inactive | inactive | inactive | – | inactive | –
COc1c(O)cc2c(c1O)[C@@H]1O[C@H](CO)[C@@H](O)[C@H](O)[C@H]1OC2=O | inactive | inactive | inactive | inactive | – | inactive | –
CC(=O)C1=C(O)C=C2Oc3c(C(C)=O)c(O)c(C)c(O)c3C2(C)C1=O (configuration not stated) | inactive | inactive | inactive | inactive | – | inactive | –
C[C@@H]1CCO[C@H]2Cn3cc(C(=O)NCc4ccc(F)cc4F)c(=O)c(O)c3C(=O)N12 | inactive | inactive | inactive | inactive | inactive | inactive | –
O=C(O)[C@H](CC(=O)N1C[C@@H]2CCCC[C@H]2C1)Cc1ccccc1 | inactive | inactive | inactive | inactive | – | inactive | –
CCOC(=O)c1c(CSc2ccccc2)n(C)c2cc(Br)c(O)c(CN(C)C)c12 | inactive | inactive | inactive | inactive | inactive | inactive | –
Cc1ccc(Nc2cc(-c3cccc(N4C(=O)c5ccccc5C4=O)c3)ncn2)cc1NS(C)(=O)=O | inactive | inactive | inactive | inactive | 31.6 µM (active) | inactive | –

Structure (SMILES) | Potency [1] | Potency [2] | Potency [3] | Potency [4] | Potency [5] | Potency (CRL-7250) | outcome [5]
CC1C(=O)OC2C(O)C34C5CC(C(C)(C)C)C36C(OC(=O)C6O)OC4(C(=O)O5)C12O (configuration not stated) | inactive | inactive | inactive | inactive | – | inactive | –
OC[C@H]1O[C@@H](Oc2cc(O)cc(C=Cc3ccc(O)cc3)c2)[C@H](O)[C@@H](O)[C@H]1O | inactive | inactive | inactive | inactive | – | inactive | –
C=CC1=C(C(=O)O)N2C(=O)[C@@H](NC(=O)C(=NO)c3csc(N)n3)[C@H]2SC1 | inactive | inactive | inactive | inactive | – | inactive | –
CN[C@@H]1[C@@H](O)[C@@H](O[C@@H]2[C@@H](O)[C@H](O[C@H]3O[C@H](CN)[C@@H](O)[C@H](O)[C@@H]3O)[C@@H](N)C[C@@H]2NC(=O)[C@@H](O)CN)OC[C@]1(C)O | inactive | inactive | inactive | inactive | – | inactive | –
CCCCCCCCCC(=O)N[C@@H](Cc1c[nH]c2ccccc12)C(=O)N[C@H](CC(N)=O)C(=O)N[C@@H](CC(=O)O)C(=O)N[C@@H]1C(=O)NCC(=O)N[C@@H](CCCN)C(=O)N[C@@H](CC(=O)O)C(=O)N[C@H](C)C(=O)N[C@@H](CC(=O)O)C(=O)NCC(=O)N[C@H](CO)C(=O)N[C@@H]([C@@H](C)CC(=O)O)C(=O)N[C@@H](CC(=O)c2ccccc2N)C(=O)O[C@@H]1C | inactive | inactive | inactive | inactive | inactive | inactive | –
CN1C(C(=O)Nc2ccccn2)=C(O)c2sc(Cl)cc2S1(=O)=O | 24.3 µM (active) | 15.3 µM (active) | 24.3 µM (active) | 15.3 µM (active) | inactive | inactive | –
COC(=O)N1CCN(Cc2cccc(NC(=O)Nc3ccc(C)nc3)c2F)CC1 | inactive | inactive | inactive | inactive | inactive | inactive | –
CC(C)(Cc1ccc2ccccc2c1)NC[C@@H](O)COc1cccc(Cl)c1C#N | inactive | inactive | inactive | inactive | – | inactive | –
CN1CCC(COc2cnc(-c3cccc(Cn4nc(-c5cccc(C#N)c5)ccc4=O)c3)nc2)CC1 | 5.44 µM (active) | 0.153 µM (active) | 0.0611 µM (active) | 0.685 µM (active) | inactive | inactive | –
c1ccc(CNc2nc(N3CCOc4ccccc43)nc3c2CCCC3)cc1 | inactive | inactive | inactive | inactive | inactive | inactive | –
OC(CCN1CCCCC1)(c1ccccc1)C1CCCCC1 (configuration not stated) | inactive | inactive | inactive | inactive | inactive | inactive | –
CN(C)c1nc(Cc2ccc(NC(=O)c3ccc(C(F)(F)F)cc3)cc2)nc(N(C)C)c1CC(=O)O | inactive | inactive | inactive | inactive | – | inactive | –
COC(=O)[C@@H]1[C@H]2C[C@@H]3c4[nH]c5ccccc5c4CCN3C[C@@H]2CC[C@@H]1O | inactive | inactive | inactive | inactive | – | inactive | –
N#Cc1ccc(Oc2ccc3c(c2)COB3O)cc1 | inactive | inactive | inactive | inactive | inactive | inactive | –
CC1(C)S[C@H]2[C@H](NC(=O)[C@@H](N)c3ccc(O)cc3)C(=O)N2[C@@H]1C(=O)O | inactive | inactive | inactive | inactive | – | inactive | –
CN1[C@H]2CC(OC(=O)[C@@H](CO)c3ccccc3)C[C@H]1[C@H]1O[C@H]12 (some centres not stated) | inactive | inactive | inactive | inactive | – | inactive | –
Cc1cnc(Nc2cccc(CN3CCOCC3)c2)nc1Nc1cccc(S(=O)(=O)NC(C)(C)C)c1 | inactive | inactive | inactive | inactive | inactive | inactive | –
CC1(C)[C@H]2CC[C@]3(C)[C@@H](C(=O)C=C4[C@@H]5C[C@@](C)(C(=O)O)CC[C@]5(C)CC[C@]43C)[C@@]2(C)CC[C@@H]1O | inactive | inactive | inactive | inactive | – | inactive | –
Cc1ccc(C2=Nc3ccc(Cl)cc3OC2)cc1 | inactive | inactive | inactive | inactive | inactive | inactive | –
